The antibiotic and cytotoxicity screens of Wong et al. (2023)
Out of some 39,000 compounds screened, about 1,500 (3.8%) were called active. The entries come from a sample that favours actives as a whole.

tested on: HSkMC (human skeletal muscle cells); assay: cytotoxicity call (relative viability < 0.9); settings: 10 µM

SMILES | cytotoxicity call
C[C@H](CO)N1C[C@H](C)[C@H](CN(C)Cc2ccc(Oc3ccccc3)cc2)Oc2ccc(NC(=O)Nc3ccc(C(F)(F)F)cc3)cc2CC1=O | active
COc1ccc(S(=O)(=O)Nc2ccc3c(c2)C(=O)N([C@H](C)CO)C[C@@H](C)[C@@H](CN(C)Cc2ccc(-c4ccccc4)cc2)O3)cc1 | active
C[C@H]1CN([C@@H](C)CO)C(=O)Cc2cc(NC(=O)Nc3ccc(F)cc3)ccc2O[C@@H]1CN(C)C(=O)Nc1ccc(C(F)(F)F)cc1 | inactive
C[C@@H]1CCCCO[C@@H](CN(C)Cc2ccc3c(c2)OCO3)[C@@H](C)CN([C@@H](C)CO)C(=O)c2cc(NC(=O)Nc3ccc(C(F)(F)F)cc3)ccc2O1 | active
C[C@@H]1CCCCO[C@@H](CN(C)C(=O)Nc2cccc3ccccc23)[C@H](C)CN([C@H](C)CO)C(=O)c2cc(NC(=O)Nc3ccc(C(F)(F)F)cc3)ccc2O1 | inactive
C[C@@H]1CN([C@@H](C)CO)C(=O)c2cc(NC(=O)Nc3ccc(C(F)(F)F)cc3)ccc2O[C@@H](C)CCCCO[C@@H]1CN(C)S(=O)(=O)c1cn(C)cn1 | inactive
C[C@H]1CN([C@@H](C)CO)C(=O)c2cccc(NC(=O)CCCCCC(=O)Nc3ccccc3N)c2O[C@H]1CN(C)Cc1ccc(Cl)c(Cl)c1 | active
C[C@@H]1CN([C@@H](C)CO)C(=O)c2cccc(NC(=O)Nc3ccc(C(F)(F)F)cc3)c2O[C@@H]1CN(C)Cc1ccc2c(c1)OCO2 | inactive
C[C@H](CO)N1C[C@H](C)[C@@H](CN(C)C(=O)Nc2cccc3ccccc23)Oc2c(NS(=O)(=O)c3ccc(F)cc3)cccc2C1=O | inactive
CCOC(=O)C1CCN(S(=O)(=O)c2c(C)n(C)c(=O)n(C)c2=O)CC1 | inactive
CC(C)(O)c1ccccc1CCC(SCC1(CC(=O)[O-])CC1)c1cccc(C=Cc2ccc3ccc(Cl)cc3n2)c1.[Na+] (stereo not given) | inactive
CC(C)NC(=O)Nc1cccc2c1O[C@H](CN(C)S(=O)(=O)c1ccccc1)[C@H](C)CN([C@H](C)CO)C2=O | inactive
CCCCCCCCC(=O)O | inactive
COc1ccc(NC(=O)Nc2ccc3c(c2)CC(=O)N([C@H](C)CO)C[C@H](C)[C@H](CN(C)Cc2ccc(C(F)(F)F)cc2)O3)cc1 | inactive
O=C(O)[C@H]1C[C@@H](CP(=O)(O)O)CCN1 | inactive
COc1cc(Nc2c(C#N)cnc3cc(OCCCN4CCN(C)CC4)c(OC)cc23)c(Cl)cc1Cl | inactive
C[C@@H]1CN([C@H](C)CO)C(=O)c2cc(NC(=O)Nc3cccc4ccccc34)ccc2O[C@@H]1CN(C)Cc1ccc(-c2ccccc2)cc1 | inactive
COc1c(O)cc2oc3cc(O)c(CC=C(C)C)c(O)c3c(=O)c2c1CC=C(C)C [alpha-MANGOSTIN ] | active
C[C@H]1CN([C@@H](C)CO)C(=O)Cc2cc(N(C)C)ccc2O[C@@H]1CN(C)S(=O)(=O)c1ccc(F)cc1 | inactive
COc1ccc(NC(=O)Nc2ccc3c(c2)C(=O)N([C@H](C)CO)C[C@@H](C)[C@@H](CN(C)Cc2ccc(Oc4ccccc4)cc2)O3)cc1 | inactive
C(=N\c1nnc2nc[nH]n12)/c1ccco1 | inactive
COc1ccc2c3c([nH]c2c1)[C@H](CO)N(C[C@]13CN(C1)S(=O)(=O)C)C(=O)C1CCOCC1 | inactive
CC(C)C#Cc1ccc2c(c1)O[C@@H](CN(C)C(=O)Cc1ccccn1)[C@H](C)CN([C@H](C)CO)S2(=O)=O | inactive
C[C@H](CO)N1C[C@H](C)[C@H](CN(C)Cc2ccc(C(F)(F)F)cc2)Oc2ccc(NC(=O)Nc3ccc(F)cc3)cc2CC1=O | active
C[C@H](CO)N1C[C@H](C)[C@H](CN(C)Cc2cccc(C(F)(F)F)c2)Oc2ncc(-c3cccc(F)c3)cc2C1=O | inactive
C[C@@H]1CCCCO[C@H](CN(C)C(=O)Nc2ccccc2)[C@H](C)CN([C@@H](C)CO)C(=O)c2cc(NS(=O)(=O)c3ccccc3)ccc2O1 | inactive
COc1cccc(S(=O)(=O)N(C)C[C@H]2Oc3ncc(Br)cc3C(=O)N([C@H](C)CO)C[C@H]2C)c1 | inactive
COc1ccc(S(=O)(=O)Nc2ccc3c(c2)CC(=O)N([C@@H](C)CO)C[C@H](C)[C@H](CN(C)Cc2ccc(Cl)c(Cl)c2)O3)cc1 | active

SMILES | cytotoxicity call
C[C@@H]1CN([C@@H](C)CO)C(=O)c2cc(NS(=O)(=O)c3ccc(F)cc3)ccc2O[C@@H](C)CCCCO[C@H]1CN(C)C(=O)Nc1cccc2ccccc12 | inactive
CN1CCC(OC(c2ccccc2)c2ccccc2)CC1.Cl | inactive
Cc1cc(-c2ccccc2)nc(SCc2ccccc2)c1C#N | inactive
CC(C)N1C[C@H](C)[C@@H](CN(C)Cc2ccc(Cl)c(Cl)c2)Oc2c(C(=O)Nc3ccncc3)cccc2C1=O | inactive
CC(C)[C@H]1CC[C@@H](C)C[C@@H]1NC(=O)c1cccc2ccccc12 | inactive
C[C@H](CO)N1C[C@H](C)[C@H](CN(C)Cc2ccc(-c3ccccc3)cc2)Oc2ccc(NC(=O)c3ccncc3)cc2CC1=O | inactive
C[C@@H]1CN([C@H](C)CO)C(=O)c2cc(NC(=O)Nc3cccc4ccccc34)ccc2O[C@H]1CN(C)C(=O)Nc1cccc2ccccc12 | inactive
C[C@@H]1CN([C@H](C)CO)C(=O)c2cc(C#CC3(O)CCCC3)cnc2O[C@@H]1CN(C)C(=O)C1CCCCC1 | inactive
O=C(/C=C/c1cc2c(cc1Br)OCCO2)c1c(-c2ccccc2)c2cc(Cl)ccc2[nH]c1=O | active
C[C@H](CCC(=O)NCCS(=O)(=O)O)[C@H]1CC[C@H]2[C@@H]3[C@H](O)C[C@@H]4C[C@H](O)CC[C@]4(C)[C@H]3C[C@H](O)[C@]12C | inactive
COc1ccccc1-c1cnc2c(c1)C(=O)N([C@H](C)CO)C[C@@H](C)[C@H](CN(C)C(=O)c1ccncc1)O2 | inactive
C[C@@H]1CN([C@@H](C)CO)C(=O)Cc2cc(NC(=O)Nc3ccc(F)cc3)ccc2O[C@H]1CN(C)CC1CCCCC1 | inactive
C[C@H]1CN([C@@H](C)CO)C(=O)Cc2cc(NC(=O)Nc3cccc4ccccc34)ccc2O[C@H]1CN(C)Cc1ccc(C(F)(F)F)cc1 | active
Cc1ccc(S[C@]2(C(=O)O)CC(=O)N(Cc3ccccc3C(F)(F)F)[C@@H]2c2ccc(CO)cc2)cc1 | inactive
O=C(C[C@H]1C[C@@H]2c3cc(NC(=O)Nc4ccc(C(F)(F)F)cc4)ccc3O[C@@H]2[C@H](CO)O1)NCc1ccc(Cl)cc1 | inactive
C[C@H]1CN([C@@H](C)CO)C(=O)Cc2cc(NC(=O)Nc3ccc(C(F)(F)F)cc3)ccc2O[C@H]1CN(C)Cc1ccccc1 | active
C[C@@H]1CCCCO[C@H](CN(C)C(=O)Nc2ccc(F)cc2)[C@H](C)CN([C@@H](C)CO)C(=O)c2cc(NC(=O)NC3CCCCC3)ccc2O1 | inactive
Cc1nc2c(=O)n(C)c(=O)n(C)c2nc1Cl | active
NNCCc1ccccc1 | inactive
COc1ccc(NC(=O)N(C)C[C@@H]2Oc3ccc(NC(=O)Nc4cccc5ccccc45)cc3C(=O)N([C@H](C)CO)C[C@@H]2C)cc1 | inactive
C/C=C1\NC(=O)[C@H]2CSSCC/C=C/[C@H](CC(=O)N[C@H](C(C)C)C(=O)N2)OC(=O)[C@H](C(C)C)NC1=O | active
C[C@@H]1CCCCO[C@@H](CN(C)CC2CC2)[C@H](C)CN([C@@H](C)CO)C(=O)c2cc(NC(=O)Nc3cccc4ccccc34)ccc2O1 | inactive
C[C@H]1CN([C@@H](C)CO)C(=O)c2c(c3ccccc3n2C)-c2ccccc2CO[C@H]1CN(C)Cc1ccccc1C(F)(F)F | inactive
COC(=O)[C@]12CCC(C)(C)C[C@H]1[C@H]1C(=O)C=C3[C@@]4(C)C=C(C#N)C(=O)C(C)(C)[C@@H]4CC[C@@]3(C)[C@]1(C)CC2 | active
COc1ccc(cc1)CN1CC[C@]2(CC1)CN([C@@H](CO)c1[nH]c3cc(ccc3c12)OC)C(=O)CN(C)C | inactive
O=C(NC1CCCCCCC1)c1ccccc1-c1ccccc1 | inactive
CO[C@@H]1CN(C)C(=O)c2ccc(NS(=O)(=O)CC(F)(F)F)cc2OC[C@H](C)N(Cc2cccnc2)C[C@H]1C | inactive
